Consider nine molecules from PubChem BioAssay AID2284357 (EPA ToxCast).

Records with an inconclusive call do not appear. The source made the active and inactive calls. How the source made its calls: active means hit-call score of the fitted dose curve at least 0.9, where 1 is the maximum; inconclusive means response in the unintended direction; inactive means score below 0.9.

The experiment deals with zebrafish Androgen Receptor (AR), gene 100005148. Briefly: ATG_zfAR_EcoTox2: Attagene TRANS-FACTORIAL EcoTox-2 HepG2 Assay for zebrafish Androgen Receptor (AR). As for the experimental part: ATG_EcoTox2 is a cell-based, multiplexed assay created by modifying the existing Attagene TRANS-FACTORIAL system to include a panel of nuclear receptors from some or all the following species: human (Homo sapiens), african clawed frog (Xenopus laevis), rainbow trout (Oncorhynchus mykiss), japanese medaka (Oryzias latipes), and zebrafish (Danio rerio). The ECOTOX2-FACTORIAL format uses HepG2, a human liver cell line, with measurements taken at 24 hours after chemical dosing in a 24-well plate. ATG_zfAR_EcoTox2 is one of 29 assay components calculated in the ATG_EcoTox2 assay. It is designed to make measurements of mRNA induction, a form of inducible reporter, as detected with fluorescence intensity signals by Reverse transcription polymerase chain reaction (RT-PCR) and Capillary electrophoresis technology.The assay endpoint ATG_zfAR_EcoTox2 was analyzed in the positive analysis fitting direction relative to DMSO as the negative control and baseline of activity. Using a type of inducible reporter, measures of mRNA for gain-of-signal activity can be used to understand the reporter gene at the transcription factor-level as they relate to the gene AR. Furthermore, this assay endpoint can be referred to as a primary readout, because this assay has produced multiple assay endpoints where this one serves a reporter gene function. To generalize the intended target to other relatable targets, this assay endpoint is annotated to the nuclear receptor intended target family, where the subfamily is steroidal.
Human liver HepG2 cells are transiently transfected with multiple reporter transcription units (MRTUs) in 6-well plates using FuGene 6 reagent (Roche; 3 ml FuGene/1 mg DNA). The MRTU constructs are regulated by a cis-regulating element (promoter). Each RTU expresses a GAL4-UAS that regulates the transcription of a nearby target reporter gene sequence. A major difference between the CIS and TRANS system is that in CIS activities of endogenous TFs are measured, whereas the TRANS assay evaluates changes in activities of exogenous, chimeric NR-Gal4 proteins. […] At the end of 24 hour incubation, total RNA was isolated using TriZol reagent (Invitrogen). The isolated RNA is then reverse-transcribed using oligo(dT) primer and Mo-MLV reverse transcriptase (Invitrogen) with DNAse I (Ambion) treatment for 30 min. The one-tenth of the produced cDNA was amplified by PCR using Taq DNA polymerase (Invitrogen) and two reporter sequence-specific primers. The PCR products were fluorescently labeled by primer extension with 6-arboxyfluorescein (6-FAM) 5'-labeled reporter sequence-specific primer (2 min at 95 C, 20 s at 68 C and 10 min at 72 C) and these products were digested with 5U of HpaI (New England Biolabs) for 2h at 37 C. The fragments were purified using Qiaquick PCR columns (Qiagen), analyzed on an ABI 3130xL genetic analyzer (Applied Biosystems) with peak positions identified by using a set of X-rhodamine (ROX)-labeled MapMarker1000 molecular weight standards (BioVentures). The raw capillary electrophoresis data was processed using Attagraph software (Attagene).

For the molecule `C[C@@H]1C[C@H]2[C@@H]3CCC4=CC(=O)C=C[C@]4(C)[C@@]3(F)[C@@H](O)C[C@]2(C)[C@@]1(O)C(=O)COP(=O)(O)O`, the molecule was classed as inactive.

As for `CC(c1cc2ccccc2s1)N(O)C(N)=O` (centres undefined), the molecule was classed as inactive.

`CC(C)OC(=O)C(C)(C)Oc1ccc(C(=O)c2ccc(Cl)cc2)cc1`: the outcome was inactive.

As to `CC(C)(Oc1ccc(Cl)cc1)C(=O)O`, the call was inactive.

`Cc1ccc(C)c(OCCCC(C)(C)C(=O)O)c1`: the call was inactive.

Take `C=C(c1ccc(C(=O)O)cc1)c1cc2c(cc1C)C(C)(C)CCC2(C)C`: the call was inactive.

With `Cc1cccc(Nc2cc(Cl)nc(SCC(=O)O)n2)c1C`, the molecule was classed as inactive.

Consider `C[C@]12C=CC(=O)C=C1CC[C@@H]1[C@@H]2C(=O)C[C@@]2(C)[C@H]1CC[C@]2(O)C(=O)CO`, for which the outcome was inactive.

On to `CC(C)(Oc1ccc(C2CC2(Cl)Cl)cc1)C(=O)O` (centres undefined), for which the result was inactive.
